This is an account of results in the supplement of paper PMC9492666.

Test [1] deals with HCC1937. The experiment in a line: relative cell viability, compound alone, vs DMSO (fraction of DMSO control); higher = less growth inhibition. The settings on record: 72 h.
Test [2] has as its system MDA-MB-231. The description is as above. The settings on record: 72 h.

Structures are written as SMILES. Structures can show the parent of a compound that is named as a salt.
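Further: viability read out with the CCK-8 kit in 96-well plates, screening a set of 303 compounds acting on lipid metabolism targets.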

As to `CC(C)(Oc1ccc(CCNC(=O)c2ccc(Cl)cc2)cc1)C(=O)O` [Bezafibrate], the values for the relative cell viability in test [1] and in test [2] were 0.628 and 0.823, respectively.
For the compound `CCN(CC)CCN(Cc1ccc(-c2ccc(C(F)(F)F)cc2)cc1)C(=O)Cn1c(SCc2ccc(F)cc2)nc(=O)c2c1CCC2` [Darapladib], the relative cell viability in test [1] stood at 0.0924; in test [2], 0.22.
The like results for `CN(C)CCOC(=O)COc1ccc(Cl)cc1` [Meclofenoxate hydrochloride] were, in that order, 0.782 and 0.933.
In the same order, the values of `CCOC(=O)N1c2ccc(C(F)(F)F)cc2[C@@H](N(Cc2cc(C(F)(F)F)cc(C(F)(F)F)c2)C(=O)OC)C[C@H]1CC` [Torcetrapib] are 0.745 and 0.781.
In the same order, the values of `CC(C)(Oc1ccc(C2CC2(Cl)Cl)cc1)C(=O)O` (configuration not stated) [Ciprofibrate] are 1.15 and 0.937.
On to `CC[C@@H]1/C=C(\C)C[C@H](C)C[C@H](OC)[C@H]2O[C@@](O)(C(=O)C(=O)N3CCCC[C@H]3C(=O)O[C@H](/C(C)=C/[C@@H]3CC[C@@H](O)[C@H](OC)C3)[C@H](C)[C@@H](O)CC1=O)[C@H](C)C[C@@H]2OC` [Ascomycin], for which the relative cell viability in test [1] came out at 0.185; in test [2] it was 0.236.
The like results for `COc1cccc(-n2c(=O)[nH]c3cc(Cl)n(-c4ccc(-c5cccc(OC)c5O)cc4)c3c2=O)c1` were, in that order, 0.835 and 0.903.
Regarding `O=C(OC(C(F)(F)F)C(F)(F)F)N1CCC(C(O)(c2ccc3c(c2)OCO3)c2ccc3c(c2)OCO3)CC1`, the relative cell viability in test [1] worked out at 1.06; in test [2] it was 0.855.
In the same order, the values of `Cc1c(C(=O)Nc2ccc(CO)cc2)nnn1Cc1ccc(Cl)c(Cl)c1` are 0.975 and 0.95.
The like results for `CN1CCN(c2ccc(/C=C(\C#N)c3ccccc3Br)cc2)CC1` [DG172 (dihydrochloride)] were, in that order, 0.933 and 0.965.
On to `CCOC(=O)c1c(NC(=O)CN2CCN(C(=O)c3ccco3)CC2)sc2c1CCC2`, for which the relative cell viability in test [1] came to 0.857; in test [2] it was 0.967.
The like results for `COc1cc(N2CCN(C)CC2)ccc1Nc1ncc2c(n1)N(C)c1ccccc1C(=O)N2` were, in that order, 0.666 and 0.655.
The like results for `CC(C)c1cc(C(C)C)c(CC(=O)NS(=O)(=O)Oc2c(C(C)C)cccc2C(C)C)c(C(C)C)c1` [Avasimibe] were, in that order, 0.707 and 0.832.
The like results for `O=C(/C=C/c1ccc(/C=C/C(=O)Nc2ccc(C3=NCCN3)cc2)cc1)Nc1ccc(C2=NCCN2)cc1` were, in that order, 0.772 and 0.765.
`Cc1ccc(/C=C2\SC(=S)N(CCCCCC(=O)Nc3ccc(C(=O)O)c(O)c3)C2=O)cc1`: the relative cell viability in test [1] amounted to 1.07; in test [2] it was 0.914.
The like results for `O=S(=O)(Nc1ccc(C(O)(C(F)(F)F)C(F)(F)F)cc1)c1cccs1` were, in that order, 1.1 and 1.03.
The like results for `Cc1cccc(Nc2cc(Cl)nc(SCC(=O)O)n2)c1C` [Pirinixic Acid] were, in that order, 0.824 and 0.88.
The like results for `Nc1ccc(C(=O)O)c(O)c1` [Aminopar] were, in that order, 1.1 and 0.911.
On to `CC(C)n1c(/C=C/C(O)CC(O)CC(=O)O)c(-c2ccc(F)cc2)c2ccccc21` (configuration not stated) [Fluvastatin sodium salt], for which the relative cell viability is 0.924 in test [1] and 0.863 in test [2].
In the same order, the values of `NC(CO)C(=O)O` (racemic) [DL-Serine] are 0.683 and 0.77.
In the same order, the values of `O=c1ccc2cc(O)c(O)cc2o1` [Esculetin] are 0.673 and 0.672.
In the same order, the values of `Cc1cc(C)c(S(=O)(=O)Nc2cccc(C(F)(F)F)c2)c(C)c1` are 1.12 and 1.18.
Consider `COc1c(/C=C/C(=O)c2ccc(O)cc2)ccc(O)c1CC=C(C)C`, for which the relative cell viability was determined as 1.06 in test [1] and 0.885 in test [2].
Consider `CC1CC(OC(=O)C(O)c2ccccc2)CC(C)(C)C1` (configuration not stated) [Cyclandelate], for which the results for the relative cell viability in test [1] and in test [2] were 1.21 and 0.825, respectively.
The like results for `CC[C@H](C)C(=O)O[C@H]1C[C@H](O)C=C2C=C[C@H](C)[C@H](CC[C@@H](O)C[C@@H](O)CC(=O)O)[C@H]21` [Pravastatin sodium] were, in that order, 0.918 and 0.964.
In the same order, the values of `O=C(Nc1ccc(C(O)(C(F)(F)F)C(F)(F)F)cc1)c1ccccc1Cl` are 1.05 and 1.01.
In the same order, the values of `CN(C)C(=O)Nc1cccc(-c2ccc(N(C)C)cc2)c1` [Atglistatin] are 0.661 and 0.83.
Consider `O=C(NNc1ccccc1)c1ccncc1` [PluriSln 1], for which the values for the relative cell viability in test [1] and in test [2] were 0.925 and 0.814, respectively.
As to `O=C(ON1C(=O)CCC1=O)N1CCN(C(c2ccc(Cl)cc2)c2ccc(Cl)cc2)CC1` [Cravatt Reagent], the figures for the relative cell viability in test [1] and in test [2] were 1.26 and 0.975, respectively.
The like results for `COc1ccc(-c2coc3cc(OC)ccc3c2=O)cc1` [4',7-Dimethoxyisoflavone] were, in that order, 0.486 and 0.693.
In the same order, the values of `CC(C)(O)[C@@H]1Cc2cc3ccc(=O)oc3cc2O1` [marmesin] are 0.74 and 0.866.
In the same order, the values of `COc1ccc2c(c1)c(CC(=O)O)c(C)n2C(=O)c1ccc(Cl)cc1` [Indometacin] are 1.28 and 0.842.
As for `Cc1coc2c1C(=O)C(=O)c1c-2ccc2c(C)cccc12` [Tanshinone I], the values for the relative cell viability in test [1] and in test [2] were 0.287 and 0.51, respectively.
For `C=C1C[C@]2(O)O[C@@]3(CC2=C(C)C)[C@@H](C)CC[C@@H]13` [Isocurcumenol], the values for the relative cell viability in test [1] and in test [2] were 0.933 and 0.92, respectively.
The like results for `CCOC(=O)C(C)(C)Oc1ccc(Cl)cc1` [Clofibrate] were, in that order, 1.15 and 0.9.
The like results for `COc1ccc(CN2CCC(c3ccc4nc(C(=O)N5CCN(Cc6ccc(C(F)(F)F)cc6)CC5)[nH]c4c3)CC2)cn1` were, in that order, 0.849 and 0.795.
